# In paper PMC2807882, “Conservation of DNA-binding specificity and oligomerisation properties within the p53 family”:
# Columns and labels:
# Experiment in all cases: fluorescence anisotropy competition titration; 25 mM sodium phosphate (purification buffer pH 7.2), 225 mM NaCl, 10% v/v glycerol, 5 mM DTT, 0.2 mg/mL BSA, 22 C; low values mean tight binding
# Details in all cases: protein: recombinant; tags: N-terminal 6xHis-lipoyl-TEV tag, cleaved; chain copies: 4; dsDNA, one strand shown
# [1] = biological target: T1, Dmp53 (Drosophila melanogaster, UniProt Q9N6D8 1-385)
# T1 sequence: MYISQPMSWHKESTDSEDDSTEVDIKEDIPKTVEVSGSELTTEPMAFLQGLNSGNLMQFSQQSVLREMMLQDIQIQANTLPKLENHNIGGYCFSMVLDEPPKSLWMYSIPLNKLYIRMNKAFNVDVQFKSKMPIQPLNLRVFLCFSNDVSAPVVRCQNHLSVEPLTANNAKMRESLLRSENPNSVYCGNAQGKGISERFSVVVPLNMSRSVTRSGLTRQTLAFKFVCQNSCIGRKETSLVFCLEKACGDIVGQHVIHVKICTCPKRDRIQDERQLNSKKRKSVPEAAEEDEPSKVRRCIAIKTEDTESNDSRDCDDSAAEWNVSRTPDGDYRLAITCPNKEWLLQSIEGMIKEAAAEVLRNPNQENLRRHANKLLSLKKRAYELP
# [2] = biological target: T2, Drp53 (Danio rerio, UniProt P79734 1-373)
# T2 sequence: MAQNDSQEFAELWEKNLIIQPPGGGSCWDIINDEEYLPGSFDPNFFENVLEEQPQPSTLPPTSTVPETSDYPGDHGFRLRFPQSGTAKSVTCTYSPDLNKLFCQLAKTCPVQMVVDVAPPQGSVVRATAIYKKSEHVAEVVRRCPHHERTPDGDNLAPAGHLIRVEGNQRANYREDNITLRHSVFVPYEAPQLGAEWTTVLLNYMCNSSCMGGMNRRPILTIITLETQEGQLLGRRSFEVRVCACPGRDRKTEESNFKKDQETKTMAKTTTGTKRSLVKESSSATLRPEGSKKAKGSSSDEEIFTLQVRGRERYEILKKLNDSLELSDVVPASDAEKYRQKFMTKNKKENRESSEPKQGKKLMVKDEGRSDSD
# [3] = biological target: Hsp53 (Homo sapiens, UniProt P04637 1-393)
# Sequence of Hsp53 (P04637 whole entry): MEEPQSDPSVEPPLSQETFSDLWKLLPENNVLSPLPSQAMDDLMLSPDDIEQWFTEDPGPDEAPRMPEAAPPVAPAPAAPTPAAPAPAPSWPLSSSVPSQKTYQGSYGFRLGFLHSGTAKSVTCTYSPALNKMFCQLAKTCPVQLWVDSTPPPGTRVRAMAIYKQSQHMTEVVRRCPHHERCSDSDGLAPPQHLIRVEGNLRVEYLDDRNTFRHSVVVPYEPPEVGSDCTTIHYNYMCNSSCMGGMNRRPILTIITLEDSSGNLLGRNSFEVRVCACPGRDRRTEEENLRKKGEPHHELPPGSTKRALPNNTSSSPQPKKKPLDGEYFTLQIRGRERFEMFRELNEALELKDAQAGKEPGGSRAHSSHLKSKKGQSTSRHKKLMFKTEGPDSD
# [4] = biological target: Xlp53 (Xenopus laevis, UniProt Q7T1D0 1-362)
# Sequence of Xlp53 (Q7T1D0 entry or part of it): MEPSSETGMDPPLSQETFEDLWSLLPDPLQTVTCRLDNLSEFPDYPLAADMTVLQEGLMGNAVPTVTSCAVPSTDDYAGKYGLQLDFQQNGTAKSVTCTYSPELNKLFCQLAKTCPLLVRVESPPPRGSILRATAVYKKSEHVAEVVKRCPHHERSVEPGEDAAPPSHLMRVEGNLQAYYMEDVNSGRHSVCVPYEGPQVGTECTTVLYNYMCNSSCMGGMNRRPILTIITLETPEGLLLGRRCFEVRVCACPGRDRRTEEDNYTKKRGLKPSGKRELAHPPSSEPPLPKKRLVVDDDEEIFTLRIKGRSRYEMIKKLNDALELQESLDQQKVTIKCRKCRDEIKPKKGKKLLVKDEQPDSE
# [5] = biological target: T3, ΔNp63α (Homo sapiens, UniProt Q9H3D4-2 1-586)
# T3 sequence: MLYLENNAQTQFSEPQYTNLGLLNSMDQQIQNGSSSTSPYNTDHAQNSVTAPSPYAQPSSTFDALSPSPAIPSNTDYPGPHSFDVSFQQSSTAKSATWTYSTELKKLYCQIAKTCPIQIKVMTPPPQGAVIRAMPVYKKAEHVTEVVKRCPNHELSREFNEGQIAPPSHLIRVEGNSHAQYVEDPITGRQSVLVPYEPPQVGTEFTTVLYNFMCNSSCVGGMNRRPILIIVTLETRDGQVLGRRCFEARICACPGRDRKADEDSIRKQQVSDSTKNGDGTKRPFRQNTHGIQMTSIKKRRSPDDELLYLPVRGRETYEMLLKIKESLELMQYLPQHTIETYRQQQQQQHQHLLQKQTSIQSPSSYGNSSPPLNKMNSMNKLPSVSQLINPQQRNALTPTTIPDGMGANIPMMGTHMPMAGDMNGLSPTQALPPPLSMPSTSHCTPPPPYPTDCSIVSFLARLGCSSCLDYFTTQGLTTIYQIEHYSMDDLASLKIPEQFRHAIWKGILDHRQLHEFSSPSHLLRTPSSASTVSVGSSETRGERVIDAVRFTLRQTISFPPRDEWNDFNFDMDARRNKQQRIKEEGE
# [6] = biological target: T4, ΔNp63β (Homo sapiens, UniProt Q9H3D4-4 1-461)
# T4 sequence: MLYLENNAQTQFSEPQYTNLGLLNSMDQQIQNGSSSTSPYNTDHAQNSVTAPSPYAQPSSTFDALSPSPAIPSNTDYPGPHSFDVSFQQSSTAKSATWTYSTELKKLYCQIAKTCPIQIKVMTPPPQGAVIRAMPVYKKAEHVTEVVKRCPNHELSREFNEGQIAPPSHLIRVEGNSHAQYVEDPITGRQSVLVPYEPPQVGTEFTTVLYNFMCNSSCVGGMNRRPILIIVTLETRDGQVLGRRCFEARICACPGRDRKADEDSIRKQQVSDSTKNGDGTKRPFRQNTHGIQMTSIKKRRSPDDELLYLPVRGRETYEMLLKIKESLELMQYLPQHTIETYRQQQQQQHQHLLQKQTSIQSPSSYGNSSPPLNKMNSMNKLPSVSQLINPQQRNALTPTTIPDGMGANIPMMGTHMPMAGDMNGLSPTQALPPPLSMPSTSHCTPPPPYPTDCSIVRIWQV
# [7] = biological target: T5, ΔNp63γ (Homo sapiens, UniProt Q9H3D4-6 1-393)
# T5 sequence: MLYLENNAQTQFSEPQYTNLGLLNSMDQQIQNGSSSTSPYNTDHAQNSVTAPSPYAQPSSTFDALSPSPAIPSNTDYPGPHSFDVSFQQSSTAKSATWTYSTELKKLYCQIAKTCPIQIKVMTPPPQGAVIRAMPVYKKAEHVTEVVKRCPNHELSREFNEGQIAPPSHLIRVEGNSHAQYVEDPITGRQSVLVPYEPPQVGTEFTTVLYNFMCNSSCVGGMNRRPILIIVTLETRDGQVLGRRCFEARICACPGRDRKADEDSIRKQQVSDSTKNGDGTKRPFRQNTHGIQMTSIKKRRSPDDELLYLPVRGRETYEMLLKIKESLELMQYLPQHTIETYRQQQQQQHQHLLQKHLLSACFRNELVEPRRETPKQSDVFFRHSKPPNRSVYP
# [8] = biological target: T6, ΔNp73β (Homo sapiens, UniProt O15350-9 1-450)
# T6 sequence: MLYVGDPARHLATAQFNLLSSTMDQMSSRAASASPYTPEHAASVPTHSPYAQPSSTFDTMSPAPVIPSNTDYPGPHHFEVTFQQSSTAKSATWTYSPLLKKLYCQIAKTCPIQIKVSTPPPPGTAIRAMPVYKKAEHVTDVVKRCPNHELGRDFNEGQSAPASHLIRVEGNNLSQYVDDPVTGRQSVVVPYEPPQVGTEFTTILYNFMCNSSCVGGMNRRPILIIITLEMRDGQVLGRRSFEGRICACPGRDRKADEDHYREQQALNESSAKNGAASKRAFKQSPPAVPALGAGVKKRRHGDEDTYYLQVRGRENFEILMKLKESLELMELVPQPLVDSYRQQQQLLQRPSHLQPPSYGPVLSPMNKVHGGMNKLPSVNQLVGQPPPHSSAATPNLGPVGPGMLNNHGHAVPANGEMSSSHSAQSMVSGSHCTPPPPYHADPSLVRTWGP
# [9] = biological target: Mmp53 (Mus musculus, UniProt P02340 1-390)
# Sequence of Mmp53 (P02340 whole entry): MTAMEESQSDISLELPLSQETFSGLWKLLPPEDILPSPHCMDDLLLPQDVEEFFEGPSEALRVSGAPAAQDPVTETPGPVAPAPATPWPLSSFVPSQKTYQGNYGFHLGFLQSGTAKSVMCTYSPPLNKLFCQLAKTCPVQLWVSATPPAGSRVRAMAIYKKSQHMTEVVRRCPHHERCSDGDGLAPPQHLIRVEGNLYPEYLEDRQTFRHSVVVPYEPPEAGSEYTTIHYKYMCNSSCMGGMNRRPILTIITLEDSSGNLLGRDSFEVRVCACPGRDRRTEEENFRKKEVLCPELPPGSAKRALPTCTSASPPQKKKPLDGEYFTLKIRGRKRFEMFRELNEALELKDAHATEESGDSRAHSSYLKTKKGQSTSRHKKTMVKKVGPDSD
# [10] = biological target: T7, p73CT (Homo sapiens, UniProt O15350 104-383)
# T7 sequence: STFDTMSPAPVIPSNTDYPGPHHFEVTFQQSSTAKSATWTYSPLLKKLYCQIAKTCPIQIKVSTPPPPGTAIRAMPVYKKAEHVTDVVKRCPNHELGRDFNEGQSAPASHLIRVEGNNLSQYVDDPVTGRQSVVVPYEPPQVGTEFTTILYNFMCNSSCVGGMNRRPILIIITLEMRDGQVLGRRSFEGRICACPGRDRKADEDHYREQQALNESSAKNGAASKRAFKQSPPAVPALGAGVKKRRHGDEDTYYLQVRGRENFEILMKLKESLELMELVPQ
Sequence,binding signal [1] [delta log10 Kd],binding signal [2] [delta log10 Kd],binding signal [3] [delta log10 Kd],binding signal [4] [delta log10 Kd],binding signal [5] [delta log10 Kd],binding signal [6] [delta log10 Kd],binding signal [7] [delta log10 Kd],binding signal [8] [delta log10 Kd],binding signal [9] [delta log10 Kd],binding signal [10] [delta log10 Kd]
CGCGGACACGTCCGGACATGTCCCGC,0.25,0.65,0.53,0.7,0.25,0.57,0.52,0.62,0.36,0.58
CGCGGACATGCCCGGACATGTCCCGC,0.26,,0.03,0.03,0.06,0.13,0.12,0.03,,0.05
CGCGGACATGTCAGGACATGTCCCGC,0.14,0.32,0.31,0.27,0.09,0.13,0.13,0.27,0.2,0.2
CGCGGACATATCCGGACATGTCCCGC,0.98,1.14,0.83,1.01,0.92,1.2,1.31,1.32,0.63,1.44
CGCGGACATGTCTGGACATGTCCCGC,0.03,0.02,0.13,0.07,0.04,0.05,0.05,0,0.11,0.08
CGCGGACATGACCGGACATGTCCCGC,0.24,,0.42,0.43,0.43,0.62,0.72,0.78,,0.57
CGCAGACATGTCCGGACATGTCCCGC,0.03,0.01,0.01,0,0,0.03,0.04,0.01,0.05,0.02
CGCGGAAATGTCCGGACATGTCCCGC,1.31,1.13,0.77,0.9,1.08,0.93,1.4,1.49,0.52,1.35
